Screens (PubChem)
TRPM1 prom inh = inhibitors of MITF-driven TRPM1 promoter in melanoma cells. SK-MEL-5 TRPM1 promoter luciferase, 24 h. AID 488899. 330,000 compounds, 0.83% hits. inhibition, % at 12.5 µM;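 active means mean inhibition across replicates of 60% or more, whatever share of single replicates reaches that level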
LMP1 NFkB inh = Epstein-Barr LMP1 NF-kappaB reporter inhibition; LMP1-induced NF-kappaB luciferase reporter cells, luminescence; inhibition, % at 12.5 µM; 350,000 compounds, 0.69% hits; in the data active means inhibition above about 41%
Peg3 promoter = inhibitors of Peg3 promoter; HeLa PEG-Prom luciferase reporter, luminescence, overnight; inhibition, % at 20 µM; 360,000 compounds, 1.7% hits;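 active means inhibition of at least 50% at 20 µM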
TWEAK-Fn14 inh = TWEAK-Fn14 signaling inhibition; TWEAK-stimulated Fn14 reporter cells, luciferase luminescence, 8 h; inhibition, % at 10 µM; 360,000 compounds, 2% hits; in the data active means inhibition above about 50%
TROY signal inh = inhibitors of TROY-dependent NF-kB signaling. AID 1347056. inhibition, % at 10 µM. Q293 LMP1-TROYcd NF-kB luciferase reporter, 4 h. 360,000 compounds, 0.98% hits;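 active means compounds whose plate-normalised and pattern-corrected inhibition of the luciferase reporter signal at the single screening dose is 50% or more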
Shn3 inh set2 = inhibitors of Schnurri-3 3'UTR reporter in osteoblasts; Clone20 osteoblast Shn3 3'UTR firefly luciferase, 24 h; inhibition, % at 12.5 µM; 360,000 compounds, 0.52% hits;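 active means mean inhibition of at least 75% with every replicate also reaching 75%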
Large screens that a line does not name were inactive. The list is not random: actives were taken first. Their share in the collection is about 4.1%.

CC1(C)Cc2c(C#N)c(SCCOc3ccccc3)nc(N3CCOCC3)c2CO1	TWEAK-Fn14 inh 52.9
CC(=NNC(=S)N1CCCCC1)c1ccccn1	LMP1 NFkB inh 57.0, Shn3 inh set2 inconclusive (no result: TRPM1 prom inh)
O=C(C[C@@H]1C/C=C/CC[C@@H](Cc2ccc(F)cc2)C(=O)OC[C@H](Cc2ccccc2)NC1=O)N[C@H](CO)Cc1ccccc1	Peg3 promoter 55
O=C(COc1ccccc1)NC(=S)Nc1cccc2cc(O)ccc12	none
CCN(Cc1ccccc1)C(=O)c1oc2ccc(S(=O)(=O)N3CCOCC3)cc2c1C	none
C=C1C(=O)[C@]23C[C@H]1CC[C@H]2[C@]1(C)[C@@H](OC(C)=O)CC[C@@](C)(C(=O)O)[C@H]1C[C@@H]3OC(C)=O	none (no result: TRPM1 prom inh, LMP1 NFkB inh)
c1ccc(-c2cc3c(N4CCN(c5ccccc5)CC4)ncnc3s2)cc1	none
CNc1cccnc1C=NNC(N)=S	LMP1 NFkB inh 67.2, Shn3 inh set2 93.9
Cc1ccc2c(c1)N(C(=O)CCC(=O)N1CCC(C(N)=O)CC1)CCO2	none
C=C1C(=O)[C@]23C[C@H]1CCC2[C@]1(C)CCC[C@@](C)(C(=O)O)C1C[C@@H]3O (stereo partly drawn)	Peg3 promoter 99, TWEAK-Fn14 inh 97, TROY signal inh 59, Shn3 inh set2 89 (no result: TRPM1 prom inh, LMP1 NFkB inh)
CCN(Cc1ccccc1)C(=O)CCS(=O)(=O)c1ccc2c(c1)n(C)c(=O)c(=O)n2C	none
CC(=O)OCCNc1cc(SC(C)C)c2nonc2c1[N+](=O)[O-]	none
O=C(Nc1ncn[nH]1)c1c(Cl)ccc(Cl)c1Cl	none
Cc1ccc(-c2nc3cccnc3o2)cc1NC(=O)COc1ccc(C(C)(C)C)cc1	LMP1 NFkB inh 80.8, Peg3 promoter 57.7, TWEAK-Fn14 inh 59.1, TROY signal inh 55.5, Shn3 inh set2 94.6
CCn1c2ccccc2c2cc(/C=C(/C#N)C(N)=S)ccc21	LMP1 NFkB inh 85
CCOC(=O)c1cc([N+](=O)[O-])cc([N+](=O)[O-])c1Sc1ncnc2nc[nH]c12	TRPM1 prom inh 107, Peg3 promoter 98, Shn3 inh set2 96
CCc1ccccc1N(C(=O)c1snc(C(N)=O)c1N)C(C(=O)NCC1CCCO1)c1ccc(C)o1 (stereo not drawn)	none
CCc1ccc(NC(=O)c2ccc(F)c(S(=O)(=O)N(CC)c3ccccc3)c2)cc1	none
CC1=C(C)C(=O)C(CCCCC#CCCCC#CCO)=C(C)C1=O	LMP1 NFkB inh 43
O=C(Nc1nc2ccccc2s1)C1CCN(S(=O)(=O)c2cc([N+](=O)[O-])ccc2Cl)CC1	TWEAK-Fn14 inh 84
Cc1nn(-c2cccc(C(=O)O)c2)c(C)c1[N+](=O)[O-]	none
O=C(NC1CCN(C(=S)Nc2ccc(F)cc2)CC1)c1ccco1	none
O=C(Cn1nnc(-c2ccc(F)cc2)n1)Nc1ccc2c(c1)OCCO2	none
Cc1ccc(C)c(N2N=C(C(=O)Nc3ccccc3N3CCOCC3)CCC2=O)c1	Peg3 promoter 67
O=C(Nc1cccc(-c2cccc(Cl)c2)c1)C1CCN(Cc2ccc(CO)o2)CC1	Peg3 promoter 54.5
CCn1c(SCC(=O)NCc2ccco2)nc2ccccc2c1=O	none
COc1ccc(N2CC(C(=O)NCc3cccnc3)CC2=O)cc1 (stereo not drawn)	TWEAK-Fn14 inh 75 (no result: TROY signal inh)
Nc1[nH]c(C(=O)c2ccccc2)c(-c2ccc(Br)cc2)c1C(=O)c1ccc(Br)cc1	TWEAK-Fn14 inh 91 (no result: TRPM1 prom inh, LMP1 NFkB inh, Peg3 promoter, Shn3 inh set2)
O=C(Nc1ccc(F)cc1)Nc1ccc(N2CCCC2)c(S(=O)(=O)Nc2ccccc2Cl)c1	TRPM1 prom inh 74.7, TWEAK-Fn14 inh 75.5
COc1cc(CN2CCC(Cc3ccccc3)CC2)c([N+](=O)[O-])cc1OC	TWEAK-Fn14 inh 80
CCCCn1c(N)c(N(CCC(C)C)C(=O)CSc2nncn2-c2ccccc2)c(=O)[nH]c1=O	none
Nc1cccnc1S(=O)(=O)c1ccccc1	none
Cc1ccc(CNC(=S)Nc2ccc3c(c2)c(=O)n(C)n3Cc2cccc(C(F)(F)F)c2)cc1	TWEAK-Fn14 inh 57, TROY signal inh 61 (no result: TRPM1 prom inh, LMP1 NFkB inh)
COC(=O)CSc1cccc2c1C(=O)CC2c1ccccc1 (stereo not drawn)	none
CC(Oc1ccc(F)cc1)C(=O)Nc1ccccc1C(=O)N1CCCCC1 (stereo not drawn)	none
CCCOc1ccc(-c2nnc(-c3ccco3)o2)cc1	TWEAK-Fn14 inh 72
C[n+]1c(/C=C/c2ccc(O)cc2)ccc2ccccc21	none
CCN1CCN(C(=O)c2cc(=O)c3cc(C)ccc3o2)CC1	none
O=C1CC(NS(=O)(=O)c2ccccc2F)CN1c1ccc2c(c1)OCCO2 (stereo not drawn)	none
Cc1cccc(Nc2ccncc2S(N)(=O)=O)c1	TWEAK-Fn14 inh 70 (no result: TRPM1 prom inh, LMP1 NFkB inh)
CC(=O)c1cccc(NC(=O)c2cc(-c3ccco3)nc3ccccc23)c1	TWEAK-Fn14 inh 65
COc1ccc(CC(N)c2csc(NC(=O)Nc3ccc(OC)cc3)n2)cc1 (stereo not drawn)	none (no result: TRPM1 prom inh, LMP1 NFkB inh)
Cn1c(=O)c2cc(NC(=O)NCCc3ccccc3)ccc2n1Cc1cccc(C(F)(F)F)c1	none (no result: TRPM1 prom inh, LMP1 NFkB inh)
CC1(C)Cc2nc3oc4c(=O)n(CC(=O)Nc5ccccc5)cnc4c3cc2CO1	none
O=C(CN(C1CCCCC1)S(=O)(=O)c1ccc(F)cc1)NCC1CCCO1 (stereo not drawn)	TRPM1 prom inh 86, Peg3 promoter 98, Shn3 inh set2 97
CC1(C)NC(=O)N(CC(=O)N2CCN(c3ccc([N+](=O)[O-])cc3)CC2)C1=O	none
O=C(O)CSc1nc2c(cnn2-c2ccccc2)c(=O)n1-c1ccc(Br)cc1	none
Cc1ccc(Oc2cc(-n3nc(C)cc3C)ncn2)cc1	none
CCC(C)C(=O)Nc1nnc(CCc2ccccc2)s1 (stereo not drawn)	none
CC(C)CC1NC(=O)N(CC(=O)N2c3ccccc3NC(=O)C2(C)C)C1=O (stereo not drawn)	none
CCCN(CC(=O)Nc1ccccc1C)C(=O)c1ccc(COc2ccccc2)cc1	none
O=S(=O)(Nc1ccc(-c2ccc3nncn3n2)cc1)c1ccccc1F	Peg3 promoter 50.5
O=c1c2cnn(-c3ccccc3)c2nc(-c2cccs2)n1-c1ccc(Br)cc1	LMP1 NFkB inh 43
CCn1c(SCC#N)nc2cc(S(=O)(=O)N3CCOCC3)ccc21	none
C[C@]12CCC(O)CC1=CCC1C2CC[C@]2(C)/C(=N\NC(N)=S)CCC12 (stereo partly drawn)	TWEAK-Fn14 inh 94
CC(C)OC(=O)Cc1nc2sc(-c3ccccc3)cc2c(=O)[nH]1	none (no result: TRPM1 prom inh)
CS(=O)(=O)c1cnc(-c2ccccc2)nc1Sc1ccc(F)cc1	none
CC(C)(C)C1CCc2c(sc(NC(=O)CSc3ncn[nH]3)c2C#N)C1 (stereo not drawn)	none
C[C@H](O)[C@@H]1CN2CCc3c([nH]c4ccc(-c5ccc6c(c5)OCO6)cc34)[C@@H]2C[C@@H]1N(C)C(=O)Nc1cc(Cl)cc(Cl)c1	Peg3 promoter 66.6 (no result: TRPM1 prom inh)
S=C(Nc1cc(Cl)cc(Cl)c1)NC1CCN(Cc2ccccc2)CC1	Peg3 promoter 94.4
Cc1nc2ccccc2c(=O)n1-c1cccc(NC(=O)c2cccs2)c1	none
Cc1sc2ncnc(N3CCC(C(=O)Nc4ccccc4C(C)(C)C)CC3)c2c1C	LMP1 NFkB inh inconclusive, TWEAK-Fn14 inh 74, TROY signal inh 53
CC1(C)C2CC[C@]3(C)C(CC=C4[C@@H]5C[C@@](C)(CO)[C@@H](O)C[C@]5(C(=O)O)CC[C@]43C)[C@@]2(C)CC[C@@H]1O (stereo partly drawn)	none (no result: TRPM1 prom inh, LMP1 NFkB inh)
O=C(N/N=C\c1cc(Cl)ccc1O)c1ccc(S(=O)(=O)N2CCCCC2)cc1	TRPM1 prom inh 66.4, Shn3 inh set2 91.4
NS(=O)(=O)c1ccc(-c2ccc(/C=N/Nc3ccc(C(=O)O)cc3)o2)cc1	TWEAK-Fn14 inh 50
